Over roughly 33,000 sequences, “E-score (-0.5 to 0.5)” has its median near -0.012; the highest 2% begin near 0.29. The list comes from a sample in which the highest values are over-represented; it also holds similar and randomly drawn sequences.

In this experiment the target is T1, Ybr033w (UniProt P38073).
T1 sequence: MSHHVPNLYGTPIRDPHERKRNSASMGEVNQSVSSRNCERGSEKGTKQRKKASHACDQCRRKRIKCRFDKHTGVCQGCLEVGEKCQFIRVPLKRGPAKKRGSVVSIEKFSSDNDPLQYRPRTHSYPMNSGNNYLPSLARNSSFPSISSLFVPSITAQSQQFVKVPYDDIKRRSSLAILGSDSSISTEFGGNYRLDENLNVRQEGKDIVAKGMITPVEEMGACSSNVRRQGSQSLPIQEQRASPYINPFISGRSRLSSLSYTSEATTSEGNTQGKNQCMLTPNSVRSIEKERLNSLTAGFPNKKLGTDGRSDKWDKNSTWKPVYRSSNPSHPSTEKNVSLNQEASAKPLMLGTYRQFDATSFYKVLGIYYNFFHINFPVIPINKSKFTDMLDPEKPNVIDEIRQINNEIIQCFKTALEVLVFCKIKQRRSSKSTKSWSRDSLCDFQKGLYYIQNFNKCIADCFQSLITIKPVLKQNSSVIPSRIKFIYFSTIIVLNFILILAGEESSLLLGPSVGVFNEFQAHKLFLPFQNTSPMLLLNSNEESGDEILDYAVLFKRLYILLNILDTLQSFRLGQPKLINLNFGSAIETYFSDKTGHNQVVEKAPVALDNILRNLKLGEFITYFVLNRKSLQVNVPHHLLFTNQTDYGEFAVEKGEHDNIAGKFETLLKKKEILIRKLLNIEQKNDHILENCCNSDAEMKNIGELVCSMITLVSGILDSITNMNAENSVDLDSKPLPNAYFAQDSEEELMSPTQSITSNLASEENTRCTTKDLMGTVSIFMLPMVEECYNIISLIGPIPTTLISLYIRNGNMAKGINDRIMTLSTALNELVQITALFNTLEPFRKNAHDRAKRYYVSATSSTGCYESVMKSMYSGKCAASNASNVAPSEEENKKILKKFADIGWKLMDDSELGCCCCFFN
As to the kind of experiment: PBM E-score (8-mer binding enrichment) (E-score (-0.5 to 0.5)); higher = stronger / more preferred TF binding. Conditions: protein concentration: 200 nM; construct: GST-full length. The method, boiled down: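 Each ungapped eight-base word and its reverse complement, pooled, received an E-score from the Universal PBM Analysis Suite. Underlying scans, normalised with masliner, recorded fluorescent anti-GST bound to GST-tagged yeast transcription factors. These were applied at about 100-200 nM to universal all-10-mer Agilent arrays double-stranded by primer extension.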
Regarding CTTTATTA, the “PBM E-score” value was 0.191.
On to CATATACC, for which the “PBM E-score” value was -0.165.
AAAATCAG: the “PBM E-score” value came out at 0.188.
On to AGTGAATC, for which the “PBM E-score” value is 0.0239.
In the case of CTTTTCCC, the “PBM E-score” value came out at 0.0333.
Next, AATAATTA: 0.372.
With CAGGTCGA the figure was 0.141; with ATGACGCA, -0.0224.
Take CTGAGCAA: the “PBM E-score” value worked out at -0.0556.
With AGACTTTG, the “PBM E-score” value was -0.0453.
With CGATAAAA the figure was 0.14.
As to AAGTTTAG, the “PBM E-score” value is 0.128.
Take GGATTAAC: the “PBM E-score” value worked out at 0.441.
Turning to AATTCCGA, the “PBM E-score” value turned out to be 0.296.
With AAGCAACA the figure was 0.117; with GAAAATAA, 0.304.
In the case of ATTTTACG, the “PBM E-score” value was found to be 0.328.
Consider CACACTAG, for which the “PBM E-score” value came out at 0.0753.
On to ATATCTTG, for which the “PBM E-score” value was 0.288.
With GATCTTGC, the “PBM E-score” value was 0.0857.
On to AACTAAAG, for which the “PBM E-score” value was 0.231.
As for GCATTAAA, the “PBM E-score” value worked out at 0.147.
On to CATGCGAG, for which the “PBM E-score” value is -0.217.
Take GAATTGAC: the “PBM E-score” value was 0.00537.
Turning to ATTAAAAC, the “PBM E-score” value was 0.272.
Turning to AGCCTCCC, the “PBM E-score” value was -0.254.
As to CAGTAATC, the “PBM E-score” value turned out to be -0.0846.
CTCATCCC: the “PBM E-score” value turned out to be -0.189.
As for AGTAACTG, the “PBM E-score” value worked out at 0.0214.
Turning to AGGATAAG, the “PBM E-score” value was found to be -0.0801.
With AAGTTAGA the figure was 0.235.
Turning to AAAATACC, the “PBM E-score” value is 0.315.
As for CTCTGCGC, the “PBM E-score” value was -0.118.
On to CTCAATGC, for which the “PBM E-score” value is -0.0435.
With GTACGCTA, the “PBM E-score” value was -0.178.
As for GAGCTGCA, the “PBM E-score” value was -0.284.
With CTCAAAAC, the “PBM E-score” value is 0.217.
With CTGAACTA the figure was 0.037; with AGTCAAAT, 0.188; with AAAATGAA, 0.081.
Turning to AGAGGTGG, the “PBM E-score” value is -0.156.
For TATAAATA, the “PBM E-score” value is 0.289.
Regarding AGCTGACA, the “PBM E-score” value amounted to -0.103.
As for ATTTTATG, the “PBM E-score” value is 0.186.
Turning to CCAGCGAC, the “PBM E-score” value was -0.116.
Consider CGCTACTA, for which the “PBM E-score” value was 0.218.
Turning to GTTGTCCA, the “PBM E-score” value was determined as 0.00858.
Take GAAAAAAC: the “PBM E-score” value came out at 0.265.
Next, AATAATTG: 0.256.
With GCCGGTTA, the “PBM E-score” value was found to be -0.0903.
On to AAAATATC, for which the “PBM E-score” value worked out at 0.304.
As to GGAATTCC, the “PBM E-score” value was -0.236.
With CTAATAGA the figure was 0.06; with ATTTGTTC, 0.44; with ATTTTTGC, 0.308.
Consider TAACCAAA, for which the “PBM E-score” value came to 0.186.
With AGGGATTA the figure was 0.187; with ATTCATTA, 0.263; with AGCGATTG, -0.0938.
On to AGACTAGC, for which the “PBM E-score” value came out at -0.208.
On to GATGCATC, for which the “PBM E-score” value was 0.0586.
Next, GGAATTAA: 0.349; GTATATAA: 0.168; GCACTGTA: 0.0862.
Turning to ATATCAGA, the “PBM E-score” value was 0.289.
Take CTAATCCC: the “PBM E-score” value was -0.0661.
Take ACCTCAGG: the “PBM E-score” value is -0.12.
With AGGTGTAC, the “PBM E-score” value came to 0.0056.
Consider GTTTTATA, for which the “PBM E-score” value stood at 0.0686.
As for GAATAGTA, the “PBM E-score” value came out at 0.183.
For AATACAAC, the “PBM E-score” value was 0.271.
On to GGCCTTGA, for which the “PBM E-score” value was found to be -0.0647.
Regarding AATATTCG, the “PBM E-score” value is 0.161.
As for AGCTTAGA, the “PBM E-score” value came out at -0.0294.
Consider CAGATTAG, for which the “PBM E-score” value is -0.134.
In the case of ACAATAAA, the “PBM E-score” value was determined as 0.14.
CGGTGACG: the “PBM E-score” value turned out to be -0.0845.
Regarding GCATCGCC, the “PBM E-score” value stood at -0.17.
For CAGTGCAG, the “PBM E-score” value came out at -0.0894.
Next, GTGCGGTA: -0.0389.
For TAATAAAA, the “PBM E-score” value came out at 0.365.
Turning to GCGGAAAC, the “PBM E-score” value came out at -0.191.
For the sequence ATAATAAT, the “PBM E-score” value worked out at 0.305.
Turning to CTATTCCA, the “PBM E-score” value was found to be 0.17.
As to AAGATTAA, the “PBM E-score” value was 0.289.
As to TACTACTA, the “PBM E-score” value stood at 0.335.
As for CGTGTGAG, the “PBM E-score” value was -0.225.
ATTAACAC: the “PBM E-score” value worked out at 0.368.
Turning to ATATAGGG, the “PBM E-score” value came to -0.00433.
Consider AATATAAT, for which the “PBM E-score” value is 0.236.
In the case of AATTGTTC, the “PBM E-score” value amounted to 0.339.
On to CCAAAATA, for which the “PBM E-score” value worked out at 0.182.
Regarding ATTTGTTA, the “PBM E-score” value worked out at 0.185.
Take AGCGGCAT: the “PBM E-score” value came out at 0.0383.
Next, CGTATTAA: 0.108; CCCAGTGA: -0.194.
Next, TTTTAAAA: 0.073.
As for CTACAAAC, the “PBM E-score” value was 0.152.
For the sequence CTATCCAG, the “PBM E-score” value is 0.062.
CCTGTAGC: the “PBM E-score” value is -0.353.
As to CGTAATTA, the “PBM E-score” value amounted to 0.29.
Next, GATACTGA: 0.0886.
As to AGATAATA, the “PBM E-score” value is 0.219.
As for TCGATACA, the “PBM E-score” value amounted to 0.298.
Take CATTAAAG: the “PBM E-score” value was 0.147.
Next, GTACAGAC: -0.1; AAATTACC: 0.164; CTGTGTTA: -0.00531.
Next, GATTATTA: 0.298; CTAGACCC: -0.194.
In the case of GTAATGGA, the “PBM E-score” value came out at 0.163.
Turning to AAAGTCTA, the “PBM E-score” value came to -0.00319.
As for AGCTCTGC, the “PBM E-score” value is -0.255.
For AGGCATAA, the “PBM E-score” value is -0.0986.
On to ACTAACCA, for which the “PBM E-score” value is 0.11.
With CCGGGCGA, the “PBM E-score” value was -0.226.
With AAATGATA the figure was 0.345; with ATTAACCA, 0.0788.
Regarding ATTATTCA, the “PBM E-score” value amounted to 0.231.
As for TAACGGAA, the “PBM E-score” value is 0.153.

(Values after the supplement of paper PMC3334620.)
